Measured values reported in PubChem BioAssay (NCI).
About 83,000 compounds went through this panel and 20% of them were active in at least one assay; those are over-represented in the sample as a whole.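 Negative percent growth values reflect cell death: -40 means 40% of the cells present at the start died, and -100 means all died.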 The source made the active and inactive calls. The calls were made as follows: active = growth percent below 10; inactive = the rest.

What was measured:
Assay in all cases: NCI-60 one-dose screen, 48 h (100 = growth as untreated, 0 = no growth, -100 = all killed)
RPMI-8226 leukemia = settings: 10 µM unless noted
OVCAR-8 ovarian = settings: 10 µM unless noted
OVCAR-5 ovarian = settings: 10 µM unless noted
OVCAR-4 ovarian = settings: 10 µM unless noted
SK-OV-3 ovarian = settings: 10 µM unless noted
IGROV1 ovarian = settings: 10 µM unless noted
OVCAR-3 ovarian = settings: 10 µM unless noted
HS 578T breast = settings: 10 µM
NCI/ADR-RES ovarian = settings: 10 µM unless noted
T-47D breast = settings: 10 µM unless noted
BT-549 breast = settings: 10 µM unless noted
MDA-MB-435 melanoma = settings: 10 µM unless noted
SW-620 colon = settings: 10 µM unless noted
MCF7 breast = settings: 10 µM unless noted
HCT-116 colon = settings: 10 µM unless noted
HCC-2998 colon = settings: 10 µM unless noted
KM12 colon = settings: 10 µM unless noted

Measured: growth

COc1ccc(/C=C/C(=O)c2ccc(NC(=O)CSc3nnc(-c4ccc(Cl)cc4)n3-c3ccccc3)cc2)cc1
inactive: RPMI-8226 leukemia 60.4% | OVCAR-8 ovarian 84.6% | OVCAR-5 ovarian 123% | OVCAR-4 ovarian 99.5% | SK-OV-3 ovarian 104% | IGROV1 ovarian 103% | OVCAR-3 ovarian 102% | HS 578T breast 97.1% | NCI/ADR-RES ovarian 93.9% | T-47D breast 77.2% | BT-549 breast 93% | MDA-MB-435 melanoma 94.4% | SW-620 colon 110% | MCF7 breast 70.3% | HCT-116 colon 36.4% | HCC-2998 colon 103% | KM12 colon 94.5%

COc1ccc(-c2nnc(SCC(=O)Nc3ccc(C(=O)/C=C/c4ccc(Cl)cc4)cc3)n2-c2ccccc2)cc1
inactive: RPMI-8226 leukemia 83.8% | OVCAR-8 ovarian 100% | OVCAR-5 ovarian 107% | OVCAR-4 ovarian 92.4% | SK-OV-3 ovarian 99.5% | IGROV1 ovarian 93.5% | OVCAR-3 ovarian 97.8% | HS 578T breast 96.9% | NCI/ADR-RES ovarian 102% | T-47D breast 88% | BT-549 breast 84.6% | MDA-MB-435 melanoma 105% | SW-620 colon 101% | MCF7 breast 95.3% | HCT-116 colon 76% | HCC-2998 colon 103% | KM12 colon 98.2%

COc1ccc(Nc2ncnc3c2sc2nc(C)cc(C)c23)cc1
inactive: RPMI-8226 leukemia 101% | OVCAR-8 ovarian 95% | OVCAR-5 ovarian 93.1% | OVCAR-4 ovarian 95.2% | SK-OV-3 ovarian 118% | IGROV1 ovarian 99.4% | OVCAR-3 ovarian 113% | HS 578T breast 93% | NCI/ADR-RES ovarian 108% | T-47D breast 89.6% | BT-549 breast 104% | MDA-MB-435 melanoma 98.7% | SW-620 colon 108% | MCF7 breast 80.1% | HCT-116 colon 90.4% | KM12 colon 96.7%

O=C(/C=C/c1cc([N+](=O)[O-])ccc1Cl)c1ccccc1
inactive: RPMI-8226 leukemia 20.9% | OVCAR-8 ovarian 96.3% | OVCAR-5 ovarian 96.1% | OVCAR-4 ovarian 97.2% | SK-OV-3 ovarian 95.4% | IGROV1 ovarian 70.5% | OVCAR-3 ovarian 102% | HS 578T breast 98.6% | NCI/ADR-RES ovarian 93.6% | T-47D breast 72.3% | BT-549 breast 86.3% | MDA-MB-435 melanoma 86% | MCF7 breast 20.6% | HCC-2998 colon 103%
active: SW-620 colon 6.41% | HCT-116 colon -100% | KM12 colon 5.35%

Fc1ccc(-c2nnc(N3CCOCC3)c3ccccc23)cc1
inactive: RPMI-8226 leukemia 111% | OVCAR-8 ovarian 111% | OVCAR-5 ovarian 108% | OVCAR-4 ovarian 112% | SK-OV-3 ovarian 109% | IGROV1 ovarian 104% | OVCAR-3 ovarian 109% | HS 578T breast 114% | NCI/ADR-RES ovarian 109% | T-47D breast 102% | BT-549 breast 81.4% | MDA-MB-435 melanoma 86.6% | SW-620 colon 100% | MCF7 breast 155% | HCC-2998 colon 110% | KM12 colon 109%

O=C(Nc1ccc(Cl)c(C(F)(F)F)c1)c1ccc(Nc2ccc(Cl)nn2)cc1
inactive: RPMI-8226 leukemia 38.3% | OVCAR-8 ovarian 55.2% | OVCAR-5 ovarian 76.7% | OVCAR-4 ovarian 42.2% | SK-OV-3 ovarian 85.3% | IGROV1 ovarian 87.6% | OVCAR-3 ovarian 66.8% | HS 578T breast 85.7% | NCI/ADR-RES ovarian 61.1% | T-47D breast 28.6% | BT-549 breast 37.2% | MDA-MB-435 melanoma 80.2% | SW-620 colon 96.8% | MCF7 breast 53% | HCT-116 colon 53.5% | HCC-2998 colon 67.4% | KM12 colon 51.1%

Cc1nc2n[nH]c(N)c2nc1C
inactive: RPMI-8226 leukemia 106% | OVCAR-8 ovarian 95.1% | OVCAR-5 ovarian 102% | OVCAR-4 ovarian 106% | SK-OV-3 ovarian 104% | IGROV1 ovarian 97.9% | OVCAR-3 ovarian 104% | HS 578T breast 114% | NCI/ADR-RES ovarian 103% | T-47D breast 101% | BT-549 breast 118% | MDA-MB-435 melanoma 107% | SW-620 colon 108% | MCF7 breast 94.8% | HCT-116 colon 109% | HCC-2998 colon 103% | KM12 colon 106%

O=C1C=CC(=O)N1c1cccc(N2C(=O)C=CC2=O)c1
inactive: RPMI-8226 leukemia 91.7% | OVCAR-8 ovarian 106% | OVCAR-5 ovarian 102% | OVCAR-4 ovarian 98.1% | SK-OV-3 ovarian 111% | IGROV1 ovarian 111% | OVCAR-3 ovarian 66.4% | HS 578T breast 114% | NCI/ADR-RES ovarian 110% | BT-549 breast 113% | MDA-MB-435 melanoma 103% | MCF7 breast 65.9% | HCT-116 colon 24.7% | HCC-2998 colon 130% | KM12 colon 122%
active: T-47D breast -13.6% | SW-620 colon 4.72%

Brc1ccccc1Cn1c(-c2cncs2)nc2ccccc21
inactive: RPMI-8226 leukemia 43.3% | OVCAR-8 ovarian 79.2% | OVCAR-5 ovarian 70.8% | OVCAR-4 ovarian 72.4% | SK-OV-3 ovarian 92.2% | IGROV1 ovarian 86.9% | OVCAR-3 ovarian 86.6% | HS 578T breast 69.5% | NCI/ADR-RES ovarian 83.5% | T-47D breast 72.2% | BT-549 breast 85.4% | MDA-MB-435 melanoma 110% | SW-620 colon 88.4% | MCF7 breast 98.9% | HCT-116 colon 73.3% | HCC-2998 colon 92% | KM12 colon 76.7%

C=CCn1c(SCC(=O)Nc2ccc(/C(C)=N\O)cc2)nnc1-c1cc(-c2ccc(Cl)cc2)nc2ccccc12
inactive: OVCAR-8 ovarian 24% | OVCAR-5 ovarian 56.7% | OVCAR-4 ovarian 35% | SK-OV-3 ovarian 52.6% | OVCAR-3 ovarian 31.1% | HS 578T breast 67.1% | BT-549 breast 33.5% | MDA-MB-435 melanoma 30.8% | SW-620 colon 41.1% | MCF7 breast 14% | HCT-116 colon 19.5% | HCC-2998 colon 21% | KM12 colon 16.5%
active: RPMI-8226 leukemia 9% | IGROV1 ovarian -13.8% | NCI/ADR-RES ovarian 2.18% | T-47D breast 7.73%

O=C1C2=C(C(=O)c3c(O)ccc(O)c31)N(c1ccc(N3CCOCC3)nc1)Cc1ccccc1O2
active: RPMI-8226 leukemia -20.6% | OVCAR-8 ovarian -10.6% | OVCAR-5 ovarian -45.2% | OVCAR-4 ovarian -97.8% | IGROV1 ovarian -70.5% | OVCAR-3 ovarian -97.3% | NCI/ADR-RES ovarian 5.43% | T-47D breast -41% | BT-549 breast -78.5% | MDA-MB-435 melanoma -28.6% | SW-620 colon -54.3% | MCF7 breast -34.2% | HCC-2998 colon -66.3% | KM12 colon -34.9%
inactive: SK-OV-3 ovarian 15.2% | HS 578T breast 27.5%

COc1ccc(C2C3=C(COC3=O)N(CCO)c3cc(OC)c(OC)cc32)cc1 (stereo not given)
inactive: RPMI-8226 leukemia 96.1% | OVCAR-8 ovarian 108% | OVCAR-5 ovarian 104% | OVCAR-4 ovarian 105% | SK-OV-3 ovarian 106% | IGROV1 ovarian 119% | OVCAR-3 ovarian 109% | HS 578T breast 106% | NCI/ADR-RES ovarian 105% | T-47D breast 91.3% | BT-549 breast 100% | MDA-MB-435 melanoma 112% | SW-620 colon 101% | MCF7 breast 103% | HCT-116 colon 103% | KM12 colon 106%

O=c1[nH]c2cc(Cl)c(Cl)cc2o1
inactive: RPMI-8226 leukemia 111% | OVCAR-8 ovarian 104% | OVCAR-5 ovarian 113% | OVCAR-4 ovarian 106% | SK-OV-3 ovarian 107% | IGROV1 ovarian 138% | OVCAR-3 ovarian 102% | HS 578T breast 100% | NCI/ADR-RES ovarian 116% | T-47D breast 121% | BT-549 breast 132% | MDA-MB-435 melanoma 103% | SW-620 colon 98.9% | MCF7 breast 105% | HCT-116 colon 98.9% | HCC-2998 colon 117% | KM12 colon 111%

Oc1[nH]c2ccccc2c1/C=c1/ccc2c(c1)N=C(c1ccc(C(F)(F)F)cc1)N=2
inactive: RPMI-8226 leukemia 35.6% | OVCAR-8 ovarian 70.5% | OVCAR-5 ovarian 72.3% | OVCAR-4 ovarian 69.1% | SK-OV-3 ovarian 82.7% | IGROV1 ovarian 41.3% | OVCAR-3 ovarian 25.8% | HS 578T breast 49.1% | NCI/ADR-RES ovarian 69.1% | T-47D breast 35.1% | BT-549 breast 43.3% | MDA-MB-435 melanoma 32.5% | SW-620 colon 63.7% | MCF7 breast 37% | HCT-116 colon 39.5% | HCC-2998 colon 61.4% | KM12 colon 31.6%

COc1cc(/C=C/C(=O)c2c(C)nc3ccccc3c2C)ccc1OCCCOc1cc2c(cc1OC)C(=O)N1CCC[C@H]1C=N2
active: RPMI-8226 leukemia -22.6% | OVCAR-5 ovarian -23.1% | OVCAR-4 ovarian -10.9% | SK-OV-3 ovarian -9.97% | IGROV1 ovarian -61.7% | OVCAR-3 ovarian -86.9% | HS 578T breast -2.33% | T-47D breast -38.8% | BT-549 breast -94.2% | MDA-MB-435 melanoma -60.8% | SW-620 colon -67.6% | MCF7 breast -51.3% | HCT-116 colon -35.8% | HCC-2998 colon -69.3% | KM12 colon -54.2%
inactive: OVCAR-8 ovarian 12.3% | NCI/ADR-RES ovarian 13.9%

CC(=O)Nc1nonc1-c1nc2ccccc2n1Cc1ccc(C(C)(C)C)cc1
inactive: RPMI-8226 leukemia 58% | OVCAR-8 ovarian 78.4% | OVCAR-5 ovarian 93.5% | OVCAR-4 ovarian 81% | SK-OV-3 ovarian 88.9% | IGROV1 ovarian 78.7% | OVCAR-3 ovarian 71.3% | HS 578T breast 27.1% | NCI/ADR-RES ovarian 59.7% | T-47D breast 72.9% | BT-549 breast 93.2% | MDA-MB-435 melanoma 86% | MCF7 breast 58.9% | HCT-116 colon 66.9% | KM12 colon 69.3%

COc1cc(-c2n/c(=C\c3c(O)[nH]c4cc(Cl)ccc34)cc3c2=Nc2ccccc2-3)cc(OC)c1OC
active: OVCAR-4 ovarian -1.32%
inactive: RPMI-8226 leukemia 84.6% | OVCAR-8 ovarian 59.3% | OVCAR-5 ovarian 102% | SK-OV-3 ovarian 59.4% | IGROV1 ovarian 25.2% | OVCAR-3 ovarian 58.1% | HS 578T breast 50% | NCI/ADR-RES ovarian 84.1% | T-47D breast 67.2% | BT-549 breast 45.2% | MDA-MB-435 melanoma 66.2% | SW-620 colon 41.5% | MCF7 breast 55.7% | HCT-116 colon 52.9% | HCC-2998 colon 93.1% | KM12 colon 51.8%

COc1ccc(OC)c(Nc2nc(-c3c(C)nc4sccn34)cs2)c1
inactive: RPMI-8226 leukemia 41.9% | OVCAR-8 ovarian 74.5% | OVCAR-5 ovarian 97.9% | OVCAR-4 ovarian 78% | SK-OV-3 ovarian 103% | IGROV1 ovarian 90.8% | OVCAR-3 ovarian 94.7% | HS 578T breast 73.1% | NCI/ADR-RES ovarian 77.8% | T-47D breast 26.3% | BT-549 breast 84.8% | MDA-MB-435 melanoma 66.1% | SW-620 colon 84.2% | MCF7 breast 39.1% | HCT-116 colon 84.6% | HCC-2998 colon 91.3% | KM12 colon 69.2%
